In the supplement of paper PMC6555819:

Legend:
Experiment in all cases: PBM binding z-score (relative to random genomic background probes); higher = stronger binding; sequences stand for … in GC…GCGATTGACAGCGTAGAATGAAGG
[1] = system: PPARg:RXRa DBDmut IVT, anti-RXR (DBD mutation: RXRa K156A/R161A, NR concentration 270 nM, RXRa partner concentration 90 nM)
Summary of the method: (§1)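 Each nuclear receptor dimer, without ligand, was incubated for 1 h on custom Agilent 4×180K protein-binding microarrays. Binding was detected with antibodies against each partner (one per run), and scanned fluorescence was regression-normalized. The binding z-scores are referenced to random human genomic background probes.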

[2] = system: PPARg:RXRa IVT, anti-PPARg (NR concentration 270 nM, RXRa partner concentration 90 nM)
Summary of the method: as §1

[3] = system: PPARg DBDmut:RXRa IVT, anti-PPARg (DBD mutation: PPARg1 K132A/R137A, NR concentration 270 nM, RXRa partner concentration 90 nM)
Summary of the method: as §1

[4] = system: PPARg DBDmut IVT, anti-PPARg (DBD mutation: PPARg1 K132A/R137A, NR concentration 270 nM)
Summary of the method: as §1

[5] = system: PPARg homodimer (NR concentration 180 nM)
Summary of the method: as §1

[6] = system: PXR:RXRa (NR concentration 270 nM, RXRa partner concentration 90 nM)
Summary of the method: as §1

[7] = system: PXR homodimer (NR concentration 270 nM)
Summary of the method: as §1

[8] = system: RARa:RXR (NR concentration 270 nM, RXRa partner concentration 90 nM)
Summary of the method: as §1

[9] = system: RARa homodimer (NR concentration 270 nM)
Summary of the method: as §1

[10] = system: RARb:RXRa (NR concentration 270 nM, RXRa partner concentration 90 nM)
Summary of the method: as §1

[11] = system: RARb homodimer (NR concentration 270 nM)
Summary of the method: as §1

[12] = system: RARg:RXRa (NR concentration 270 nM, RXRa partner concentration 90 nM)
Summary of the method: as §1

[13] = system: RARg homodimer (NR concentration 270 nM)
Summary of the method: as §1

[14] = system: RXRa DBDmut IVT, anti-RXR (DBD mutation: RXRa K156A/R161A, NR concentration 90 nM)
Summary of the method: as §1

[15] = system: RXRa homodimer (NR concentration 180 nM)
Summary of the method: as §1

[16] = system: THRa:RXRa (NR concentration 90 nM, RXRa partner concentration 90 nM)
Summary of the method: as §1

[17] = system: THRa homodimer (NR concentration 90 nM)
Summary of the method: as §1

[18] = system: VDR homodimer (NR concentration 270 nM)
Summary of the method: as §1

GGAACGAGGGCGAAGTTGATAGCATCTGTCGACG
PBM binding z-score [1]: 1.27 | PBM binding z-score [2]: 1.23 | PBM binding z-score [3]: 0.2 | PBM binding z-score [4]: -0.848 | PBM binding z-score [5]: 0.0285 | PBM binding z-score [6]: -0.347 | PBM binding z-score [7]: -0.365 | PBM binding z-score [8]: -0.254 | PBM binding z-score [9]: -0.834 | PBM binding z-score [10]: 0.606 | PBM binding z-score [11]: -0.341 | PBM binding z-score [12]: 0.0412 | PBM binding z-score [13]: 0.2 | PBM binding z-score [14]: 1.17 | PBM binding z-score [15]: 0.297 | PBM binding z-score [16]: -0.192 | PBM binding z-score [17]: -0.526 | PBM binding z-score [18]: 0.152

CCGACTGGGGCAGAAAGGTTCCCATACCATCCGG
PBM binding z-score [1]: 1.45 | PBM binding z-score [2]: 0.893 | PBM binding z-score [3]: -0.887 | PBM binding z-score [4]: -1.78 | PBM binding z-score [5]: -0.509 | PBM binding z-score [6]: -0.725 | PBM binding z-score [7]: -0.638 | PBM binding z-score [8]: -0.53 | PBM binding z-score [9]: -0.395 | PBM binding z-score [10]: 0.328 | PBM binding z-score [11]: 0.053 | PBM binding z-score [12]: -0.0575 | PBM binding z-score [13]: 0.0675 | PBM binding z-score [14]: -1.16 | PBM binding z-score [15]: -0.265 | PBM binding z-score [16]: -0.504 | PBM binding z-score [17]: -0.737 | PBM binding z-score [18]: -0.826

ACAGACAGGTGAGTGATGGTAACTCAGCTGGACG
PBM binding z-score [1]: 0.622 | PBM binding z-score [2]: 0.347 | PBM binding z-score [3]: -0.278 | PBM binding z-score [4]: -0.268 | PBM binding z-score [5]: 0.364 | PBM binding z-score [6]: -0.415 | PBM binding z-score [7]: -0.0348 | PBM binding z-score [8]: -0.241 | PBM binding z-score [9]: 0.249 | PBM binding z-score [10]: 0.377 | PBM binding z-score [11]: -0.167 | PBM binding z-score [12]: 0.351 | PBM binding z-score [13]: 0.407 | PBM binding z-score [14]: -0.204 | PBM binding z-score [15]: 0.27 | PBM binding z-score [16]: -0.225 | PBM binding z-score [17]: -0.414 | PBM binding z-score [18]: -0.122

CCGAGCAGGCCAGGGTCACTCAAGCATTTCGCTT
PBM binding z-score [1]: -0.216 | PBM binding z-score [2]: 0.461 | PBM binding z-score [3]: -1.99 | PBM binding z-score [4]: -1.55 | PBM binding z-score [5]: 1.51 | PBM binding z-score [6]: 2.78 | PBM binding z-score [7]: -0.479 | PBM binding z-score [8]: 3.47 | PBM binding z-score [9]: -0.256 | PBM binding z-score [10]: 2.65 | PBM binding z-score [11]: 2.91 | PBM binding z-score [12]: 3.13 | PBM binding z-score [13]: 2.66 | PBM binding z-score [14]: 0.694 | PBM binding z-score [15]: 3.6 | PBM binding z-score [16]: 2.91 | PBM binding z-score [17]: 1.02 | PBM binding z-score [18]: 1.31

GCTGCTAGGTCAACTGATGGGCAGCTAAAGCTCG
PBM binding z-score [1]: 4.79 | PBM binding z-score [2]: 4 | PBM binding z-score [3]: -0.683 | PBM binding z-score [4]: -0.478 | PBM binding z-score [5]: 0.434 | PBM binding z-score [6]: 1.1 | PBM binding z-score [7]: -0.949 | PBM binding z-score [8]: 1.93 | PBM binding z-score [9]: -0.663 | PBM binding z-score [10]: 4.1 | PBM binding z-score [11]: 3 | PBM binding z-score [12]: 4.73 | PBM binding z-score [13]: 5.5 | PBM binding z-score [14]: 1.45 | PBM binding z-score [15]: 2.89 | PBM binding z-score [16]: 2.68 | PBM binding z-score [17]: 0.684 | PBM binding z-score [18]: -0.378

ACTAGCGGGCCAAGTTTGGGTCACTCAAACAAAG
PBM binding z-score [1]: 0.418 | PBM binding z-score [2]: 0.997 | PBM binding z-score [3]: -0.878 | PBM binding z-score [4]: -0.789 | PBM binding z-score [5]: 0.424 | PBM binding z-score [6]: 0.722 | PBM binding z-score [7]: -0.623 | PBM binding z-score [8]: 1.51 | PBM binding z-score [9]: -1.37 | PBM binding z-score [10]: 1.64 | PBM binding z-score [11]: 2.11 | PBM binding z-score [12]: 2.14 | PBM binding z-score [13]: 1.65 | PBM binding z-score [14]: -0.0414 | PBM binding z-score [15]: 1.01 | PBM binding z-score [16]: 2.43 | PBM binding z-score [17]: 0.811 | PBM binding z-score [18]: 0.0653

CGAACTAGGTCAGAACAGGCCAGTGAAGGATGAT
PBM binding z-score [1]: 6.91 | PBM binding z-score [2]: 7.16 | PBM binding z-score [3]: 0.994 | PBM binding z-score [4]: -0.348 | PBM binding z-score [5]: 1.63 | PBM binding z-score [6]: 0.505 | PBM binding z-score [7]: -0.233 | PBM binding z-score [8]: 1.18 | PBM binding z-score [9]: -0.387 | PBM binding z-score [10]: 2.97 | PBM binding z-score [11]: 2.09 | PBM binding z-score [12]: 2.58 | PBM binding z-score [13]: 2.86 | PBM binding z-score [14]: 0.213 | PBM binding z-score [15]: 1.28 | PBM binding z-score [16]: 2.53 | PBM binding z-score [17]: -0.201 | PBM binding z-score [18]: -0.281
